Assay outcomes (PubChem BioAssay)
S2 tox: viability counter-screen for ATXN expression inhibitors. AID 651635. S2 cells (HEK-293 line with an ATXN2-luciferase reporter) viability, CellTiter-Fluor protease fluorescence, 24 h. Potency, µM (doses to about 56.7 µM), hits mostly cytotoxic. 400,000 compounds, 0.49% hits; also: nearly all actives have a fitted effect of over 40% in size
TGFb SMAD3 inh: blocks TGF-b signaling; HepG2 CAGA-GFP TGF-b/SMAD3 reporter, GFP fluorescence, 18 h; TGF-beta stimulated, 500 pg/mL final; 410,000 compounds, 1.2% hits; Potency, µM (series often up to 46.1 µM), inactives show at the highest dose activity, negative = inhibition, actives largely listed as inhibitors; also: % is scaled to controls: 0 for no effect and ±100 for the full control effect; nearly all actives have a fitted effect of over 65% in size
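HEPG2 CAGA-GFP cells (1000/well, DMEM with 1% FBS) were pre-incubated 2 h at 37 degrees C, given compound by pin tool, then stimulated with TGF-beta at 500 pg/mL final for 18 h before per-cell GFP fluorescence imaging.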
DT40 TDP1 no CPT: qHTS for Inhibitors of human tyrosyl-DNA phosphodiesterase 1 (TDP1): qHTS in cells in absence of CPT; DT40 Tdp1-/- hTDP1 cells, no CPT, ATP luminescence, 48 h; Potency, µM (doses to about 46.2 µM), for the others: at the top dose activity change, negative = growth inhibition, actives largely listed as inhibitors; 420,000 compounds, 15% hits; also: % is scaled to controls: 0 for no effect and ±100 for the full control effect; nearly all actives have a fitted effect of over 55% in size
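Cells were dispensed at 400 per well, compounds added by pin tool, plates incubated ≥48 hr at 37 °C, then CellTiter-Glo added for 30 min at room temperature before luminescence reading. Line: DT40 Tdp1-/- complemented with hTDP1; camptothecin omitted.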
HepG2 viability: HepG2 cytotoxicity, counter-screen for TGF-b inhibitors. Potency, µM (titrated, usually from 46.1 µM), for the others: at the highest dose activity change, negative = cytotoxicity, most hits filed as cytotoxic. HepG2 CAGA-GFP viability, ATP luminescence, 18 h. AID 588856. 410,000 compounds, 0.76% hits
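HepG2 CAGA-GFP cells (1000/well, DMEM with 1% FBS) received compound, then TGF-beta at 500 pg/mL final, and were incubated 18 hours at 37 degrees C. Viability was read by CellTiter-Glo luminescence. Media-only wells were set as complete cell-killing and DMSO as no toxicity.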
ATXN2 expr inh: ATXN2 expression inhibition; HEK-293 ATXN2-luciferase reporter, luminescence, 24 h; Potency, µM (series often up to 57 µM), without a hit: at the top dose activity change, negative = inhibition, usual class: inhibitors; 360,000 compounds, 0.72% hits; also: % is scaled to controls: 0 for no effect and ±100 for the full control effect; nearly all actives have a fitted effect of over 55% in size
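qHTS (up to 57 uM final) was run with 24 h compound exposure of reporter cells at 37 °C. Each well was multiplexed: SteadyGlo luminescence measured ATXN2-luciferase expression after a fluorogenic Gly-Phe-AFC viability readout (25 uM final).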
TDP1 cell CPT: DT40-hTDP1 cell growth loss with CPT; AID 686979; chicken DT40 Tdp1-/-;hTDP1 cells + 20 nM CPT, ATP luminescence, 48 h; 420,000 compounds, 12% hits; Potency, µM (top dose mostly 46.2 µM), for the others: at the highest dose activity change, negative = growth inhibition, actives largely listed as inhibitors; also: % is scaled to controls: 0 for no effect and ±100 for the full control effect; nearly all actives have a fitted effect of over 55% in size
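Chicken DT40 Tdp1-/- cells stably complemented with human TDP1 were seeded at 400 cells/well in medium containing 20 nM camptothecin, exposed to pin-transferred compounds, and grown at 37 °C for at least 48 hr. Viability was read as ATP luminescence.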
Active calls of the source: *. Hits are enriched below; roughly 17% of the tested compounds scored in any of these assays. Calls follow the shape of the dose curve; as a rule, active = well fitted curve in the direction sought with a large enough effect; inconclusive = small, poorly fitted or top-dose-only effect, or another doubt; inactive = no such curve, though single readings can be large; an effect the other way counts as inactive or inconclusive. Potency is read from the fitted curve at half-maximal effect.

Results for Cc1nn(Cc2ccc(Cl)cc2)c(C)c1NC(=O)CCCn1nc([N+](=O)[O-])c(Cl)c1C ?
S2 tox: inactive; TGFb SMAD3 inh: -11.3%; DT40 TDP1 no CPT: inconclusive; HepG2 viability: -14.4%; ATXN2 expr inh: -3.5%; TDP1 cell CPT: 14.6µM*

Results for O=C(NC(c1ccccc1)c1ccsc1)C1CCN(Cc2ccccc2)CC1 (stereo not given) ?
S2 tox: inactive; TGFb SMAD3 inh: 21.7%; DT40 TDP1 no CPT: inconclusive; HepG2 viability: -4.0%; ATXN2 expr inh: 6.0%; TDP1 cell CPT: inconclusive

How did Cc1ccc([N+](=O)[O-])cc1NC(=O)c1ccoc1C do in these assays?
S2 tox: inactive; TGFb SMAD3 inh: -8.9%; DT40 TDP1 no CPT: -23.6%; HepG2 viability: 2.5%; ATXN2 expr inh: 11.8%; TDP1 cell CPT: inconclusive

How did COc1ccc(OC)c(NC(=O)COC(=O)CCc2ccc(S(=O)(=O)N3CCOCC3)cc2)c1 do in these assays?
S2 tox: inactive; TGFb SMAD3 inh: 9.7%; DT40 TDP1 no CPT: -1.4%; HepG2 viability: 7.6%; ATXN2 expr inh: -5.2%; TDP1 cell CPT: 0.7%

Results for CCn1cc(C(=O)NCc2ccccc2)c(=O)c2cc(S(=O)(=O)N3CCc4ccccc4C3)ccc21 ?
S2 tox: inactive; TGFb SMAD3 inh: inconclusive; DT40 TDP1 no CPT: inconclusive; HepG2 viability: -16.2%; ATXN2 expr inh: -2.5%; TDP1 cell CPT: inconclusive

Results for CCCNC(=O)C1(C)CCN(Cc2ccc(OC)c3ccccc23)C1 (stereo not given) ?
S2 tox: inactive; TGFb SMAD3 inh: 33.7%; DT40 TDP1 no CPT: 20.6µM*; HepG2 viability: -12.4%; ATXN2 expr inh: 0.0%; TDP1 cell CPT: inconclusive

How did C[n+]1ccc(/C=C/c2c[nH]c3ccc(F)cc23)cc1 do in these assays?
S2 tox: inactive; TGFb SMAD3 inh: 84.1%; DT40 TDP1 no CPT: 0.82µM*; HepG2 viability: -17.0%; ATXN2 expr inh: -18.1%; TDP1 cell CPT: 1.64µM*

What do the screens show for `CCOc1ccc(S(=O)(=O)Nc2ccc(-c3ccc(OC)nn3)cc2)cc1`?
S2 tox: inactive; TGFb SMAD3 inh: inconclusive; DT40 TDP1 no CPT: inconclusive; HepG2 viability: -60.2%; ATXN2 expr inh: 1.8%; TDP1 cell CPT: inconclusive

How did O=C(CCS(=O)(=O)c1nc(-c2cccs2)cc(C(F)(F)F)n1)Nc1ccc(OC(F)(F)F)cc1 do in these assays?
S2 tox: 15.8µM*; TGFb SMAD3 inh: -16.9%; DT40 TDP1 no CPT: -23.6%; HepG2 viability: -39.1%; ATXN2 expr inh: -17.7%; TDP1 cell CPT: inconclusive

How did CC1=C(C(=O)Nc2ccccc2)C(c2cccs2)n2nc(SCc3ccccc3)nc2N1 (stereo not given) do in these assays?
S2 tox: inactive; TGFb SMAD3 inh: -3.2%; DT40 TDP1 no CPT: inconclusive; HepG2 viability: -1.4%; ATXN2 expr inh: -7.0%; TDP1 cell CPT: -19.2%

Results for Cc1ccnc(NC(=O)c2ccc(Cl)c(S(=O)(=O)N3CCCC3)c2)c1 ?
S2 tox: inactive; TGFb SMAD3 inh: -24.2%; DT40 TDP1 no CPT: inconclusive; HepG2 viability: -22.4%; ATXN2 expr inh: -11.4%; TDP1 cell CPT: inconclusive

What do the screens show for `CCCCN(CCCC)S(=O)(=O)c1ccc2oc(C(=O)NCc3ccccc3)c(C)c2c1`?
S2 tox: inactive; TGFb SMAD3 inh: 3.7%; DT40 TDP1 no CPT: 14.6µM*; HepG2 viability: -25.2%; ATXN2 expr inh: -1.6%; TDP1 cell CPT: 10.3µM*

How did COc1ccc(C(=O)Nc2cccc(-c3cc4ccccc4oc3=O)c2)cc1[N+](=O)[O-] do in these assays?
S2 tox: inactive; TGFb SMAD3 inh: inconclusive; DT40 TDP1 no CPT: inconclusive; HepG2 viability: -25.9%; ATXN2 expr inh: -12.2%; TDP1 cell CPT: 1.0%

How did CCCCCCCCNC(=O)c1cccnc1SCC(=O)Nc1ccc(OC)cc1OC do in these assays?
S2 tox: inconclusive; TGFb SMAD3 inh: 2.2%; DT40 TDP1 no CPT: 20.6µM*; HepG2 viability: 13.9%; ATXN2 expr inh: inconclusive; TDP1 cell CPT: -26.2%

How did O=C(COc1ccccc1)NCC(c1ccc(Cl)cc1)N1CCCCC1 (stereo not given) do in these assays?
S2 tox: inactive; TGFb SMAD3 inh: -17.1%; DT40 TDP1 no CPT: inconclusive; HepG2 viability: -25.2%; ATXN2 expr inh: -4.9%; TDP1 cell CPT: inconclusive

What do the screens show for `c1ccc(CN(Cc2ccccc2)C(c2ccnc3ccccc23)c2nnnn2-c2ccc3c(c2)OCCO3)cc1` (stereo not given)?
S2 tox: inactive; DT40 TDP1 no CPT: 23.1µM*; ATXN2 expr inh: -16.6%; TDP1 cell CPT: inconclusive

How did C[C@]12c3[nH]c4ccccc4c3CCN1C(=O)C(CC(=O)NCC13CC4CC(CC(C4)C1)C3)C[C@@H]2C(=O)N1CCOCC1 (stereo not given in full) do in these assays?
S2 tox: inactive; TGFb SMAD3 inh: inconclusive; DT40 TDP1 no CPT: 23.1µM*; HepG2 viability: -11.1%; ATXN2 expr inh: -10.7%; TDP1 cell CPT: 16.4µM*

What do the screens show for `Cc1cccc(C(C(=O)NC2CCCC2)N(C(=O)c2csnn2)C2CC2)c1` (stereo not given)?
S2 tox: inactive; TGFb SMAD3 inh: -2.8%; DT40 TDP1 no CPT: -9.7%; HepG2 viability: -7.7%; ATXN2 expr inh: 4.2%; TDP1 cell CPT: -3.3%

How did CCOC(=O)C1=C(C)N=C(/N=C/N(C)C)SC1c1ccccc1 (stereo not given) do in these assays?
S2 tox: inactive; TGFb SMAD3 inh: -3.5%; DT40 TDP1 no CPT: inconclusive; HepG2 viability: -20.2%; ATXN2 expr inh: 4.6%; TDP1 cell CPT: inconclusive

How did COc1ccc(CNC(=O)c2ccccc2C(=O)O)cc1 do in these assays?
S2 tox: inactive; TGFb SMAD3 inh: 4.5%; DT40 TDP1 no CPT: -16.7%; HepG2 viability: 3.0%; ATXN2 expr inh: 0.8%; TDP1 cell CPT: -4.4%

Results for Clc1ccc2ncc(-c3nnnn3-c3ccccc3)c(-c3ccccc3)c2c1 ?
S2 tox: inactive; TGFb SMAD3 inh: inconclusive; DT40 TDP1 no CPT: inconclusive; HepG2 viability: -14.6%; ATXN2 expr inh: -29.5%; TDP1 cell CPT: inconclusive

How did Nc1ncnc2c1ncn2CCOc1ccccc1 do in these assays?
S2 tox: inactive; TGFb SMAD3 inh: inconclusive; DT40 TDP1 no CPT: -13.3%; HepG2 viability: -24.9%; ATXN2 expr inh: 13.3%; TDP1 cell CPT: -21.7%

How did CCOC(=O)N1CCC(Nc2cc(C)nc3c(-c4ccccc4OC)c(C)nn23)CC1 do in these assays?
S2 tox: inactive; TGFb SMAD3 inh: -26.7%; DT40 TDP1 no CPT: 9.2µM*; HepG2 viability: -40.9%; ATXN2 expr inh: inconclusive; TDP1 cell CPT: 5.8µM*

Results for Cc1ccc(CNC(=O)C(=O)NCC(c2ccco2)S(=O)(=O)c2ccccc2)cc1 (stereo not given) ?
TGFb SMAD3 inh: 0.0%; DT40 TDP1 no CPT: -4.1%; HepG2 viability: -31.8%; TDP1 cell CPT: -4.6%

How did Fc1ccc(-n2nnnc2-c2cnc(-c3cccs3)nc2C(F)(F)F)cc1 do in these assays?
S2 tox: inconclusive; TGFb SMAD3 inh: 0.0%; DT40 TDP1 no CPT: 4.61µM*; HepG2 viability: 4.8%; ATXN2 expr inh: inconclusive; TDP1 cell CPT: 6.51µM*
